Assay results reported in the supplement of paper PMC10105736.

Test system: cpb
Test: MAPPIT interaction score (arbitrary units); higher = stronger binary interaction signal, active = hit call of the paper
Settings: MAPPIT configuration: N-C; pair source set: Lit-BM-16;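 active = MAPPIT score above the 99th percentile of random reference set scores in the same batch; inactive = at or below it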
Protocol: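 MAPPIT in HEK293T cells: Drosophila bait and prey ORFs (from the FlyBi ORF collection) were co-transfected in quadruplicate, with two wells stimulated by erythropoietin. Interaction-dependent JAK-STAT activation was read out with a STAT-responsive firefly luciferase reporter. Positive calls use the 99th percentile of random reference set (RRS) scores within each batch […]. Batches Dvs01 and Dvs02 used the N-N configuration and Dvs04 the N-C configuration. Pairs come from FlyBi screens, CuraGen, DPiM, Finley Y2H, Lit-BM-16, Lit-BS-16 and RRS.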
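Note: HEK293T cells with Epo stimulation, STAT-responsive firefly luciferase reporter, fold induction versus unstimulated cells divided by the larger fold induction of two negative controls lacking either bait or prey.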

Chain of cpa (chain, as listed by the source): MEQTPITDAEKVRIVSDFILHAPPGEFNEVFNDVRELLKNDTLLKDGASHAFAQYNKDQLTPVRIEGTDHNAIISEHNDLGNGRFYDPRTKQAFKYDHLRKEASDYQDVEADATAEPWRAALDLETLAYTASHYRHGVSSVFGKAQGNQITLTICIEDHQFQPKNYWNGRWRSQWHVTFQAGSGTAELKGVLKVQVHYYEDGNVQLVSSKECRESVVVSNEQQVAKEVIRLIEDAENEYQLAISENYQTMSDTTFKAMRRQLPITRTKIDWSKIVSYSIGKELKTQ

Substance	MAPPIT interaction score
cpa	4.39 (active)

Same assay, conditions: MAPPIT configuration: N-N; pair source set: Lit-BM-16

Substance	MAPPIT interaction score
cpa	6.04 (active)
